# The supplement of paper PMC9262897, “Low-cost anti-mycobacterial drug discovery using engineered E. coli” (Nature Communications, 2022)
# Structures can show the parent of a compound that is named as a salt. ± gives the standard deviation of the averaged measurements.
# Tests used:
# Assay in all cases: growth (OD600 after 10 h); higher = more growth (less inhibition)
# [1] = test system: E. coli TESEC Alr+ wild-type control; details: compound 0.1 mM; raw OD600 reference: median of DMSO wells 0.241, cell-free background 0.041
# Procedure: (§1)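 TESEC Mtb Alr E. coli, or the Alr+ wild-type control, in 384-well plates with Prestwick library compounds at 0.1 mM and 1% DMSO, across arabinose induction levels of 1E3 to 1E7 nM. Growth is read as OD600 after 10 h at 37 °C in triplicate biological replicates.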
# E. coli TESEC Mtb Alr [2] = details: compound 0.1 mM
# Procedure: as §1
# E. coli TESEC Mtb Asd = details: compound 0.1 mM
# Procedure: (§2)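 TESEC E. coli strains in which the native enzyme is deleted and replaced by arabinose-inducible Mtb Asd, DapB, CysH or TrpD, each grown in its selective medium. Strains were screened against the Prestwick library at 0.1 mM and 1% DMSO in 384-well format at low and high arabinose induction. Growth is read as OD600 after 10 h in triplicate.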
# E. coli TESEC Mtb DapB = details: compound 0.1 mM
# Procedure: as §2
# E. coli TESEC Mtb Alr [3] = details: compound 0.1 mM; remark: listed apart in the source
# Procedure: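 TESEC Mtb Alr E. coli (ΔaraC ΔtolC ΔentC Δalr ΔdadX, arabinose-inducible Mtb Alr) or the Alr+ wild-type control strain, grown in defined M9-fructose medium without D-alanine in 96-well plates with Prestwick library compounds at 0.1 mM and 1% DMSO. Low Alr induction is 0.1 µM arabinose and high induction is 10 mM arabinose.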
# [4] = arabinose 1000 nM, raw OD600 reference: median of DMSO wells 0.294, cell-free background 0.041
# [5] = arabinose 10000 nM, raw OD600 reference: median of DMSO wells 0.264, cell-free background 0.041
# [6] = arabinose 100000 nM, raw OD600 reference: median of DMSO wells 0.201, cell-free background 0.041
# [7] = arabinose 1000000 nM, raw OD600 reference: median of DMSO wells 0.193, cell-free background 0.041
# [8] = arabinose 10000000 nM, raw OD600 reference: median of DMSO wells 0.146, cell-free background 0.041
# [9] = arabinose induction (level): High, raw OD600 reference: median of DMSO wells 0.331, cell-free background 0.041
# [10] = arabinose induction (level): Low, raw OD600 reference: median of DMSO wells 0.417, cell-free background 0.041
# [11] = arabinose induction (level): High, raw OD600 reference: median of DMSO wells […], cell-free background 0.041
# [12] = arabinose induction (level): Low, raw OD600 reference: median of DMSO wells 0.227, cell-free background 0.041
# [13] = arabinose 100 nM, raw OD600 reference: median of DMSO wells 0.413, cell-free background 0.052
# [14] = arabinose 10000000 nM, raw OD600 reference: median of DMSO wells […], cell-free background 0.052
Structure (SMILES),growth [1],growth (E. coli TESEC Mtb Alr [2]; [4]),growth (E. coli TESEC Mtb Alr [2]; [5]),growth (E. coli TESEC Mtb Alr [2]; [6]),growth (E. coli TESEC Mtb Alr [2]; [7]),growth (E. coli TESEC Mtb Alr [2]; [8]),growth (E. coli TESEC Mtb Asd; [9]),growth (E. coli TESEC Mtb Asd; [10]),growth (E. coli TESEC Mtb DapB; [11]),growth (E. coli TESEC Mtb DapB; [12]),growth (E. coli TESEC Mtb Alr [3]; [13]),growth (E. coli TESEC Mtb Alr [3]; [14])
CN(C(=O)C(Cl)Cl)c1ccc(OC(=O)c2ccco2)cc1 [Diloxanide furoate],0.185 ± 0.0099,0.264 ± 0.018,0.256 ± 0.01,0.169 ± 0.0067,0.172 ± 0.0079,0.167 ± 0.004,0.366 ± 0.011,0.353 ± 0.024,0.2046 ± 0.0011,0.21 ± 0.02,0.415 ± 0.016,0.374 ± 0.025
CCCSc1ccc2[nH]c(NC(=O)OC)nc2c1 [Albendazole],0.246 ± 0.025,0.274 ± 0.021,0.255 ± 0.0036,0.211 ± 0.031,0.1462 ± 0.00096,0.137 ± 0.0025,0.41 ± 0.017,0.409 ± 0.033,0.205 ± 0.0098,0.25 ± 0.025,0.428 ± 0.01,0.419 ± 0.054
CN1CCN2c3ncccc3Cc3ccccc3C2C1 (centres undefined) [Mirtazapine],0.217 ± 0.0068,0.281 ± 0.0088,0.2774 ± 0.0027,0.225 ± 0.025,0.182 ± 0.021,0.162 ± 0.0043,0.261 ± 0.11,0.29 ± 0.013,0.212 ± 0.0063,0.249 ± 0.019,0.414 ± 0.014,0.336 ± 0.014
CCCCNc1ccc(C(=O)OCCOCCOCCOCCOCCOCCOCCOCCOCCOC)cc1 [Benzonatate],0.241 ± 0.0078,0.279 ± 0.0063,0.252 ± 0.011,0.217 ± 0.0091,0.148 ± 0.006,0.157 ± 0.0052,0.245 ± 0.012,0.405 ± 0.0093,0.17 ± 0.017,0.206 ± 0.036,0.407 ± 0.012,0.264 ± 0.12
CC(C)(C)NC(=O)[C@@H]1C[C@@H]2CCCC[C@@H]2CN1C[C@@H](O)[C@H](Cc1ccccc1)NC(=O)[C@H](CC(N)=O)NC(=O)c1ccc2ccccc2n1 [Saquinavir mesylate],0.072 ± 0.012,0.0535 ± 0.0019,0.0491 ± 0.0035,0.0468 ± 0.0011,0.051 ± 0.0027,0.0524 ± 0.0032,0.0544 ± 0.0037,0.0524 ± 0.001,0.05287 ± 0.00045,0.0578 ± 0.0085,0.273 ± 0.11,0.0539 ± 0.0034
CO[C@@]1(NC(=O)C(C(=O)O)c2ccc(O)cc2)C(=O)N2C(C(=O)O)=C(CSc3nnnn3C)CO[C@@H]21 (some centres undefined) [Moxalactam disodium salt],0.03947 ± 0.00038,0.0445 ± 0.0063,0.0401 ± 0.00064,0.039 ± 0.0013,0.03987 ± 0.00015,0.0393 ± 0.00046,0.0546 ± 0.0041,0.0559 ± 0.007,0.0504 ± 0.0038,0.0472 ± 0.001,0.0472 ± 0.00072,0.056 ± 0.0067
CCOC(=O)[N-]c1c[n+](N2CCOCC2)no1 [Molsidomine],0.245 ± 0.0064,0.307 ± 0.0077,0.27 ± 0.0035,0.244 ± 0.048,0.182 ± 0.0019,0.166 ± 0.0027,0.305 ± 0.1,0.338 ± 0.084,0.207 ± 0.022,0.23 ± 0.02,0.408 ± 0.014,0.313 ± 0.022
Cn1c(=O)c2c(ncn2C)n(C)c1=O [Caffeine],0.233 ± 0.0046,0.28 ± 0.0091,0.277 ± 0.0046,0.2 ± 0.016,0.215 ± 0.0057,0.14 ± 0.0044,0.304 ± 0.065,0.352 ± 0.11,0.192 ± 0.01,0.228 ± 0.044,0.412 ± 0.0085,0.369 ± 0.006
COc1ccc(-c2ccc(=N)n(CCCC(=O)O)n2)cc1 [Gabazine bromide],0.247 ± 0.012,0.279 ± 0.029,0.262 ± 0.007,0.225 ± 0.027,0.19 ± 0.0086,0.148 ± 0.0044,0.232 ± 0.02,0.342 ± 0.055,0.206 ± 0.0056,0.208 ± 0.021,0.402 ± 0.0095,0.341 ± 0.0049
CN1CCN(c2c(F)cc3c(=O)c(C(=O)O)cn(CCF)c3c2F)CC1 [Fleroxacin],0.0517 ± 0.002,0.04717 ± 0.00045,0.0416 ± 0.0006,0.0505 ± 0.0014,0.0445 ± 0.00081,0.0554 ± 0.00072,0.0848 ± 0.0081,0.0766 ± 0.014,0.0682 ± 0.001,0.0599 ± 0.003,0.0555 ± 0.0013,0.05217 ± 5.8e-05
CC[N+](C)(C)Cc1ccccc1Br [Bretylium tosylate],0.253 ± 0.011,0.323 ± 0.02,0.261 ± 0.0084,0.22 ± 0.0026,0.1733 ± 0.00021,0.1633 ± 0.00072,0.484 ± 0.032,0.476 ± 0.018,0.221 ± 0.025,0.241 ± 0.013,0.409 ± 0.015,0.324 ± 0.017
Clc1ccc(C(c2ccccc2Cl)C(Cl)Cl)cc1 (centres undefined) [Mitotane],0.224 ± 0.0027,0.215 ± 0.017,0.224 ± 0.01,0.183 ± 0.012,0.0935 ± 0.018,0.133 ± 0.013,0.213 ± 0.018,0.204 ± 0.018,0.208 ± 0.0072,0.224 ± 0.033,0.38 ± 0.011,0.0729 ± 0.0022
CCN(CCCCOC(=O)c1ccc(OC)c(OC)c1)C(C)Cc1ccc(OC)cc1 (centres undefined) [Mebeverine hydrochloride],0.157 ± 0.004,0.231 ± 0.0024,0.243 ± 0.0072,0.18 ± 0.0066,0.125 ± 0.0057,0.165 ± 0.0094,0.197 ± 0.026,0.396 ± 0.046,0.166 ± 0.012,0.252 ± 0.032,0.4063 ± 0.003,0.311 ± 0.0053
CCC(=O)OCC(=O)[C@@]1(OC(=O)CC)[C@H](C)C[C@H]2[C@H]3[C@H]([C@@H](O)C[C@@]21C)[C@@]1(C)C=CC(=O)C=C1C[C@H]3Cl [Alclometasone dipropionate],0.21 ± 0.0058,0.318 ± 0.028,0.277 ± 0.017,0.226 ± 0.07,0.127 ± 0.022,0.217 ± 0.065,0.209 ± 0.013,0.459 ± 0.032,0.198 ± 0.0033,0.215 ± 0.0041,0.401 ± 0.0078,0.241 ± 0.04
C[C@H]1[C@H](NC(=O)/C(=N\OC(C)(C)C(=O)O)c2csc(N)n2)C(=O)N1S(=O)(=O)O [Aztreonam],0.161 ± 0.011,0.0624 ± 0.0045,0.0463 ± 0.0008,0.136 ± 0.014,0.177 ± 0.005,0.172 ± 0.0037,0.161 ± 0.009,0.11 ± 0.0038,0.188 ± 0.0055,0.186 ± 0.026,0.0511 ± 0.0047,0.277 ± 0.016
C[N+]1(C)CCC(OC(=O)C(O)(c2ccccc2)C2CCCC2)C1 (centres undefined) [Glycopyrrolate],0.223 ± 0.0096,0.301 ± 0.0095,0.267 ± 0.0065,0.185 ± 0.021,0.1866 ± 0.001,0.138 ± 0.0078,0.337 ± 0.055,0.425 ± 0.04,0.194 ± 0.025,0.196 ± 0.011,0.408 ± 0.0092,0.335 ± 0.014
CO[C@@H]1[C@@H](OC(N)=O)[C@@H](O)[C@H](Oc2ccc3c(O)c(NC(=O)c4ccc(O)c(CC=C(C)C)c4)c(=O)oc3c2C)OC1(C)C [Novobiocin sodium salt],0.0431 ± 0.00086,0.0437 ± 0.0029,0.0409 ± 0.0007,0.0461 ± 0.0025,0.0415 ± 0.00082,0.0423 ± 0.00026,0.0533 ± 0.0015,0.0535 ± 0.0063,0.05077 ± 0.0005,0.0501 ± 0.00055,0.0617 ± 0.0036,0.052 ± 0.0006
